# Measurements as given in article PMC7862700, “An all-to-all approach to the identification of sequence-specific readers for epigenetic DNA modifications on cytosine”.
# Legend:
# Test in all cases: DAPPL (digital affinity profiling via proximity ligation, sequencing); 10 mM Tris-HCl pH 7.5, 50 mM NaCl, 1 mM DTT, 4% glycerol, room temperature, 30 min; GST-TFs on glutathione beads, 16-mer random dsDNA library, 0.1% formaldehyde crosslink after washing; high values mean tight binding
# Conditions in all cases: protein: recombinant; tags: N-terminal GST; dsDNA, one strand shown
# FLI1 = biological target: T1, FLI1 (Homo sapiens, UniProt Q01543 1-452)
# T1 sequence: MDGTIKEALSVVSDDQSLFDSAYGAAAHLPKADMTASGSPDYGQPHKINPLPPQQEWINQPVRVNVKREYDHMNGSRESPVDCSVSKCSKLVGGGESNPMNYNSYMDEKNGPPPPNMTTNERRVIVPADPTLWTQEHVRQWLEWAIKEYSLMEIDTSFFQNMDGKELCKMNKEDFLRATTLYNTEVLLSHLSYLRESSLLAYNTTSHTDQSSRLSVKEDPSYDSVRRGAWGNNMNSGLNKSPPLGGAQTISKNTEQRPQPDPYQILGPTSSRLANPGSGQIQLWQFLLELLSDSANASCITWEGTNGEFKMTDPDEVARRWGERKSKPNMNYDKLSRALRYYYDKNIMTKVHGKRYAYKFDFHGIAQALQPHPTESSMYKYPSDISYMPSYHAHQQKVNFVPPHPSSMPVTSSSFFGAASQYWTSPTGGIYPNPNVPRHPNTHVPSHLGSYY
# Summary of the method: (§1)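 Each value of binding signal is a hexamer's read frequency for a factor divided by the same hexamer's frequency in the tag-only sample. Barcoded, bead-captured GST fusions of human transcription factors made in yeast were pooled with that sample and incubated with 200 nmole of a random double-stranded 16-mer DNA library in Tris/NaCl/DTT/glycerol buffer at room temperature for 30 min. Washing, 0.1% formaldehyde crosslinking, proximity ligation, PCR and Illumina NextSeq500 sequencing followed.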
# ELK1 = biological target: T2, ELK1 (Homo sapiens, UniProt P19419 1-428)
# T2 sequence: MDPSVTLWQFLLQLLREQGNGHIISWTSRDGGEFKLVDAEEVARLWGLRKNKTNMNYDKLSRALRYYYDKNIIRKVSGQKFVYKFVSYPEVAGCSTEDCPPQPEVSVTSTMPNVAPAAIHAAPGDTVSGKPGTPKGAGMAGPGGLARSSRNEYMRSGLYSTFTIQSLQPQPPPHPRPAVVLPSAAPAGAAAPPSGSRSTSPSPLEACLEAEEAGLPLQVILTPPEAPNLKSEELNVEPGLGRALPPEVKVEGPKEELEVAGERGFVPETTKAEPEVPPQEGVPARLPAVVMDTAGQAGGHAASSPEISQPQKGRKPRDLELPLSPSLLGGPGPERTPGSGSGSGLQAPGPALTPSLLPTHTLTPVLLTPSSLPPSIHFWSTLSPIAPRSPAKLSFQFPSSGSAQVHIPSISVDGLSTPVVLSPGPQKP
# Summary of the method: as §1
# GABPA = biological target: T3, GABPA (Homo sapiens, UniProt Q06546 1-454)
# T3 sequence: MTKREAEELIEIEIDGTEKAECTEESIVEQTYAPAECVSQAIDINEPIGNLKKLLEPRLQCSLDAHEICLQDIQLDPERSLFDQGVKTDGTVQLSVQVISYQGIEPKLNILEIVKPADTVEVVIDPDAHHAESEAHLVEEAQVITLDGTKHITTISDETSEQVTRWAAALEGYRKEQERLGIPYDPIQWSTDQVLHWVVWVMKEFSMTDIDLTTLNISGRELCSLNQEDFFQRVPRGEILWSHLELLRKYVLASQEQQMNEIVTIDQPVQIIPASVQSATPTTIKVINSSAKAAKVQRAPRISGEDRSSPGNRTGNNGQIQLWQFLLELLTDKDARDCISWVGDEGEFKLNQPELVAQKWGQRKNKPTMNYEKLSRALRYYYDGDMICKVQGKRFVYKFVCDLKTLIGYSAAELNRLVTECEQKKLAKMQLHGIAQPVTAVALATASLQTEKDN
# Summary of the method: as §1
# ERG = biological target: T4, ERG (Homo sapiens, UniProt P11308 1-479)
# T4 sequence: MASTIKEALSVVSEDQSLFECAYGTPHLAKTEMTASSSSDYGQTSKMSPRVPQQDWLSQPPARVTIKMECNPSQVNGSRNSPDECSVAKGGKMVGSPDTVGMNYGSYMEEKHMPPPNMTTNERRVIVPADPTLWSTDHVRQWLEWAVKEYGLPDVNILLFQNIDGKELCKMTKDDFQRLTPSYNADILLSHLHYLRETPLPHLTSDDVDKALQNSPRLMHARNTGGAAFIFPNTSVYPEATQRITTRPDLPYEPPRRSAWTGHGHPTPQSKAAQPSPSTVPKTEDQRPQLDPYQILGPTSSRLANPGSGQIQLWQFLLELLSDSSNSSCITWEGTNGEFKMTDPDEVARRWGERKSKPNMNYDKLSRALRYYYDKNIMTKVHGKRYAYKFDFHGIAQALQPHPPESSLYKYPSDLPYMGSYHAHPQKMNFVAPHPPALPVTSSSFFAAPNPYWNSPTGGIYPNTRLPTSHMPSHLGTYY
# Summary of the method: as §1
# ELF1 = ELF1 (Homo sapiens, UniProt P32519 1-619)
# Summary of the method: as §1
# EHF = biological target: T5, EHF (Homo sapiens, UniProt Q9NZC4 1-300)
# T5 sequence: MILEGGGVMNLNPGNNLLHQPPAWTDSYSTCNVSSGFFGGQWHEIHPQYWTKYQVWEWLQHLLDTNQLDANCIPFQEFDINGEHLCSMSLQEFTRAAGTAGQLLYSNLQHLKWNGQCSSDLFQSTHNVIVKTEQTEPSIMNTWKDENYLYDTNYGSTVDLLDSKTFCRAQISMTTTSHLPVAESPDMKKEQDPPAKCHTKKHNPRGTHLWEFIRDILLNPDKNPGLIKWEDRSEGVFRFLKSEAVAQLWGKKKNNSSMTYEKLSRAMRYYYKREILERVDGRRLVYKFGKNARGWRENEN
# Summary of the method: as §1
# SPI1 = SPI1 (Homo sapiens, UniProt P17947 1-270)
# Summary of the method: as §1
# SPIB = SPIB (Homo sapiens, UniProt Q01892 1-262)
# Summary of the method: as §1
# ELK3 = biological target: T6, ELK3 (Homo sapiens, UniProt P41970 1-407)
# T6 sequence: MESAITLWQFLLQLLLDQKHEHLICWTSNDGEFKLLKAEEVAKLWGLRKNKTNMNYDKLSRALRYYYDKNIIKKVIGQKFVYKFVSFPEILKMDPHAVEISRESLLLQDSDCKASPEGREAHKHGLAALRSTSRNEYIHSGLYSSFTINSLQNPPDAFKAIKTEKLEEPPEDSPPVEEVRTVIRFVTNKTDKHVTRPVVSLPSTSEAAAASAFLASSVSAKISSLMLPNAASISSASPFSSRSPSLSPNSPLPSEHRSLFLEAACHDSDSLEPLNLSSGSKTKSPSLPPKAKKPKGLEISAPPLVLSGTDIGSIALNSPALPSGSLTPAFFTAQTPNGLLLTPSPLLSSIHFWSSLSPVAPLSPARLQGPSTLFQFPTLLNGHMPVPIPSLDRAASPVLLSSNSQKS
# Summary of the method: as §1
# SPIB, sequence (Q01892 whole entry): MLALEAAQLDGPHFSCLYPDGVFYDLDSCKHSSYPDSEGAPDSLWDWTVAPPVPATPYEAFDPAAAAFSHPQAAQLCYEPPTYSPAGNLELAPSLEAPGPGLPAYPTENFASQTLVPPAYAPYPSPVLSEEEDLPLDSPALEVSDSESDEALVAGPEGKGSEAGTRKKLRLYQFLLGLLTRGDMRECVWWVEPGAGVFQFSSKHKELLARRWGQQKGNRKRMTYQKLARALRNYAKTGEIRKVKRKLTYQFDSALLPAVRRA
# ELF1, sequence (P32519 whole entry): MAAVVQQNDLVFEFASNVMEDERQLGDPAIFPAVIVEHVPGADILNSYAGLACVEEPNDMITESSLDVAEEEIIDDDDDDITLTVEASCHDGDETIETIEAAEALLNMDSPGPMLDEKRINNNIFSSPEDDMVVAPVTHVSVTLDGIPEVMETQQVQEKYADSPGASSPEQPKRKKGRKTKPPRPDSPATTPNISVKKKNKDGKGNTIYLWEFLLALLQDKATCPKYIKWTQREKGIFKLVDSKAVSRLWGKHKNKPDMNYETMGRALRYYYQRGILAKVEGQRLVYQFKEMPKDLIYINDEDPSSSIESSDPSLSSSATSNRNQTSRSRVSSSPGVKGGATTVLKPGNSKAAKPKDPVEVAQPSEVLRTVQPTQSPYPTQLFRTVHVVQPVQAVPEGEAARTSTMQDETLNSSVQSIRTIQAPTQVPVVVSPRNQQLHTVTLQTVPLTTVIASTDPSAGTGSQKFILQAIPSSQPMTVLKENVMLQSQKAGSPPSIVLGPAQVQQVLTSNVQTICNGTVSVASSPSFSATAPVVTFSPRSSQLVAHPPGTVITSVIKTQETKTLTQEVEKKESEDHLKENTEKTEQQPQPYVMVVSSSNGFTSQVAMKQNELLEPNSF
Sequence,binding signal (FLI1),binding signal (ELK1),binding signal (GABPA),binding signal (ERG),binding signal (ELF1),binding signal (EHF),binding signal (SPI1),binding signal (SPIB),binding signal (ELK3)
ACTTAG,"1.04 fold enrichment (6-mer frequency, TF over GST control)","1.06 fold enrichment (6-mer frequency, TF over GST control)","1.11 fold enrichment (6-mer frequency, TF over GST control)","1.09 fold enrichment (6-mer frequency, TF over GST control)","1.05 fold enrichment (6-mer frequency, TF over GST control)","1.11 fold enrichment (6-mer frequency, TF over GST control)","1.05 fold enrichment (6-mer frequency, TF over GST control)","1.11 fold enrichment (6-mer frequency, TF over GST control)","1.17 fold enrichment (6-mer frequency, TF over GST control)"
CTCCGC,"1.51 fold enrichment (6-mer frequency, TF over GST control)","1.63 fold enrichment (6-mer frequency, TF over GST control)","1.58 fold enrichment (6-mer frequency, TF over GST control)","1.38 fold enrichment (6-mer frequency, TF over GST control)","1.56 fold enrichment (6-mer frequency, TF over GST control)","1.37 fold enrichment (6-mer frequency, TF over GST control)","1.56 fold enrichment (6-mer frequency, TF over GST control)","1.37 fold enrichment (6-mer frequency, TF over GST control)","1.5 fold enrichment (6-mer frequency, TF over GST control)"
GCGCCT,"1.09 fold enrichment (6-mer frequency, TF over GST control)","1.19 fold enrichment (6-mer frequency, TF over GST control)","1.11 fold enrichment (6-mer frequency, TF over GST control)","1.04 fold enrichment (6-mer frequency, TF over GST control)","1.1 fold enrichment (6-mer frequency, TF over GST control)","1.05 fold enrichment (6-mer frequency, TF over GST control)","1.12 fold enrichment (6-mer frequency, TF over GST control)","1.16 fold enrichment (6-mer frequency, TF over GST control)","1.05 fold enrichment (6-mer frequency, TF over GST control)"
ACTCAC,"1.22 fold enrichment (6-mer frequency, TF over GST control)","1.31 fold enrichment (6-mer frequency, TF over GST control)","1.27 fold enrichment (6-mer frequency, TF over GST control)","1.17 fold enrichment (6-mer frequency, TF over GST control)","1.18 fold enrichment (6-mer frequency, TF over GST control)","1.24 fold enrichment (6-mer frequency, TF over GST control)","1.23 fold enrichment (6-mer frequency, TF over GST control)","1.44 fold enrichment (6-mer frequency, TF over GST control)","1.35 fold enrichment (6-mer frequency, TF over GST control)"
GTTCAA,"1.07 fold enrichment (6-mer frequency, TF over GST control)","1.18 fold enrichment (6-mer frequency, TF over GST control)","1.17 fold enrichment (6-mer frequency, TF over GST control)","1.14 fold enrichment (6-mer frequency, TF over GST control)","1.16 fold enrichment (6-mer frequency, TF over GST control)","1.18 fold enrichment (6-mer frequency, TF over GST control)","1.19 fold enrichment (6-mer frequency, TF over GST control)","1.19 fold enrichment (6-mer frequency, TF over GST control)","1.13 fold enrichment (6-mer frequency, TF over GST control)"
ACCGTC,"1.25 fold enrichment (6-mer frequency, TF over GST control)","1.21 fold enrichment (6-mer frequency, TF over GST control)","1.26 fold enrichment (6-mer frequency, TF over GST control)","1.15 fold enrichment (6-mer frequency, TF over GST control)","1.19 fold enrichment (6-mer frequency, TF over GST control)","1.07 fold enrichment (6-mer frequency, TF over GST control)","1.18 fold enrichment (6-mer frequency, TF over GST control)","1.09 fold enrichment (6-mer frequency, TF over GST control)","1.22 fold enrichment (6-mer frequency, TF over GST control)"
TGACAA,"1.18 fold enrichment (6-mer frequency, TF over GST control)","1.19 fold enrichment (6-mer frequency, TF over GST control)","1.32 fold enrichment (6-mer frequency, TF over GST control)","1.28 fold enrichment (6-mer frequency, TF over GST control)","1.38 fold enrichment (6-mer frequency, TF over GST control)","1.21 fold enrichment (6-mer frequency, TF over GST control)","1.25 fold enrichment (6-mer frequency, TF over GST control)","1.14 fold enrichment (6-mer frequency, TF over GST control)","1.12 fold enrichment (6-mer frequency, TF over GST control)"
